Measurements as given in ChEMBL document CHEMBL3988442, “University of Dundee, Small-Polar-MMV Screening Library” (2021).
For some assays here: Measured potencies and affinities stand elsewhere.

Tests used:
Design in all cases: scale not given: direction of the effect not stated beside the values
[1] = target: Protein translocase subunit SecA (Escherichia coli (strain K12)) (UniProt P10408); test: Assay to Identify E. coli SecA ATPase Inhibitors; type: functional; settings: 30 µM
[2] = target: T1, Ubiquitin-activating enzyme e1, putative (Leishmania donovani (strain BPK282A1)) (UniProt E9BSI1); test: Leishmania donovani Ubiquitin Activating Enzyme (LdE1); type: functional; settings: 30 µM
T1 sequence (whole entry): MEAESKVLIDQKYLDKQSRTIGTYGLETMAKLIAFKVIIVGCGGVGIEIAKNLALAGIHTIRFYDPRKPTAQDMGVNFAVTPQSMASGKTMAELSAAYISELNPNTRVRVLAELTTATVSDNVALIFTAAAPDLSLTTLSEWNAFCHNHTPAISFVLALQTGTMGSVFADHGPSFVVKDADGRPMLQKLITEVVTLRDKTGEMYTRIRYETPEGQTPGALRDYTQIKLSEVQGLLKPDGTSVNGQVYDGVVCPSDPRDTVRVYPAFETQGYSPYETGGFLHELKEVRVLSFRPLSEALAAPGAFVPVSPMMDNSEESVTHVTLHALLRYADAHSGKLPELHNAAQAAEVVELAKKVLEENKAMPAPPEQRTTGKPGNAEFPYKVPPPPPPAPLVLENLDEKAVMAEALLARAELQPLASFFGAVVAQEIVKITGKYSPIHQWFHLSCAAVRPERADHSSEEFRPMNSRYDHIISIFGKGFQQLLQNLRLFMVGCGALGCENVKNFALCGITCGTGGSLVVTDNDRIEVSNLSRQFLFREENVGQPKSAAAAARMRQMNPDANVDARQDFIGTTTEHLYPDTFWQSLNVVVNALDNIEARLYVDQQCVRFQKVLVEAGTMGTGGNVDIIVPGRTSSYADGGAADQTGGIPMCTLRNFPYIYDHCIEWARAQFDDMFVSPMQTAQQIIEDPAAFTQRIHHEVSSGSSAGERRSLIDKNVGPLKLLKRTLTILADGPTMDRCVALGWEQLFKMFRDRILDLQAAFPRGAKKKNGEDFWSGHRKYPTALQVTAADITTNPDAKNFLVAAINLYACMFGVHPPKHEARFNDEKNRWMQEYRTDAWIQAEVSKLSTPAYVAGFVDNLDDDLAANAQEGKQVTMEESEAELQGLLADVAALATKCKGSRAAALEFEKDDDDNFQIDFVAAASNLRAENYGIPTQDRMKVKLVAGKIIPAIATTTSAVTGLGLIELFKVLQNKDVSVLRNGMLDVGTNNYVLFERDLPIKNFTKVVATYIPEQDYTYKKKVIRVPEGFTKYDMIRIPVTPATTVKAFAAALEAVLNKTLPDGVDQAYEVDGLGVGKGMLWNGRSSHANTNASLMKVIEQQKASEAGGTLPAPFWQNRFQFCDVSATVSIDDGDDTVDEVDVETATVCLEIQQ

[3] = target: Sialic acid-binding Ig-like lectin 9 (Homo sapiens) (UniProt Q9Y336); test: Hs-Siglec9 ALPHAscreen SOP 20170721; settings: 10 µM
Trypanosoma cruzi = test: Trypanosoma cruzi phosphomannomutase and mannose-1-phosphate guanylyltransferase assay; type: functional; settings: 10 µM
[4] = target: T2, Arginase-2, mitochondrial (Homo sapiens) (UniProt P78540); test: in vitro enzyme assay to detect the production of urea directly proportional to the activity of Arginase II; type: functional; settings: 33.3 µM; also: in the data most compounds retested in dose-response had high values
T2 sequence (whole entry): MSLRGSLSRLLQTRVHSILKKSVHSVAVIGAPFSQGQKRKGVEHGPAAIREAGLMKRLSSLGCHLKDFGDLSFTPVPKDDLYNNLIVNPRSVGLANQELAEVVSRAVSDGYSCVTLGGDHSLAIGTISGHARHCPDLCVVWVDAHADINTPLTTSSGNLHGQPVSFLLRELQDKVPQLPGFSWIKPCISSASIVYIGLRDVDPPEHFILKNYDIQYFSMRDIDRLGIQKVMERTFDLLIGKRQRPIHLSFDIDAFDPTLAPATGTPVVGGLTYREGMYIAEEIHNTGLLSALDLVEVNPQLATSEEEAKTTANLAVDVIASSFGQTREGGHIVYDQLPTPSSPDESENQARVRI

[5] = target: T3, Proteasome subunit beta (Trypanosoma cruzi) (UniProt O96673); test: Trypanosoma cruzi proteasome chymotrypsin-like activity (TcProtChymo) assay.; also: in the data most compounds retested in dose-response had high values; type: functional; settings: 9.37 µM
T3 sequence (whole entry): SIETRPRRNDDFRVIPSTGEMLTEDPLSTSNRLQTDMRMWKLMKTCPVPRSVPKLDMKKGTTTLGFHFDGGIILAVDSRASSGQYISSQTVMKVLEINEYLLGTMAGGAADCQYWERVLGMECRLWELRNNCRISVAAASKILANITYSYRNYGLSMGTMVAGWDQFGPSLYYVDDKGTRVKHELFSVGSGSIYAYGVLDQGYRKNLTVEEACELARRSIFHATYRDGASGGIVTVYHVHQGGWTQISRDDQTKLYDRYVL

Homo sapiens = species: Homo sapiens; test: To identify inhibition of the IFN signalling (Jak-Stat) pathway via expression of an eGFP reporter gene under the control of an IFN-stimulated response element (ISRE) containing MxA promoter.; type: functional; settings: 30 µM
[6] = target: T4, Tyrosyl-tRNA synthetase, putative (Trypanosoma cruzi (strain CL Brener)) (UniProt Q4DSP6); test: Trypanosoma cruzi tyrosyl tRNA synthetase (TcYRS) _High Tyrosine SOP; type: functional; settings: 30 µM; also: in the data most compounds retested in dose-response had high values
T4 sequence (whole entry): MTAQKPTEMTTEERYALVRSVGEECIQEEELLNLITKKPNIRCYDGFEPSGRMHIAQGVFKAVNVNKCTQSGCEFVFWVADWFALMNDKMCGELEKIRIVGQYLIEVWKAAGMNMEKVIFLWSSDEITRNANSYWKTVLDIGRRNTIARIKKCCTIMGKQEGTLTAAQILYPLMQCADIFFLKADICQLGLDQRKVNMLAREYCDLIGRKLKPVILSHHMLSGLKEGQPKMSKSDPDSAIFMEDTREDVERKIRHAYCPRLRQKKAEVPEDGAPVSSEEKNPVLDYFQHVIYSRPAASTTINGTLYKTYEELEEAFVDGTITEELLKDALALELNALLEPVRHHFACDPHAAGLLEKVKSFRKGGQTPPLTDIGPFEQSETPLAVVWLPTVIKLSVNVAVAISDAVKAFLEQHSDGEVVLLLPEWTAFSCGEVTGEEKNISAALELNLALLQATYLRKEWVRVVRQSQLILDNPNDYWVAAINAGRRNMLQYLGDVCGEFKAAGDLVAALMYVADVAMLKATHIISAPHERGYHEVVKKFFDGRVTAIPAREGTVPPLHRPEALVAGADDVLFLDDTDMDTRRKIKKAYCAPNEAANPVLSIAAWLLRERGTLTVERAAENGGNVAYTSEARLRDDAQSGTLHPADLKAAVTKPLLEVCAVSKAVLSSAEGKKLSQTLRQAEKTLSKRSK

[7] = target: T4, Tyrosyl-tRNA synthetase, putative (Trypanosoma cruzi (strain CL Brener)); test: Trypanosoma cruzi tyrosyl tRNA synthetase (TcYRS) SOP; type: functional; settings: 30 µM
[8] = target: Chromo domain-containing protein 1 (Saccharomyces cerevisiae (strain ATCC 204508 / S288c) (Baker's yeast)) (UniProt P32657); test: ScCHD-1 Enzyme Inhibition Assay; type: functional; settings: 30 µM; also: in the data most compounds retested in dose-response had high values
Chromo domain-containing protein 1 (Saccharomyces cerevisiae (strain ATCC 204508 / S288c) (Baker's yeast)), sequence (P32657 whole entry, the tested form may be a part): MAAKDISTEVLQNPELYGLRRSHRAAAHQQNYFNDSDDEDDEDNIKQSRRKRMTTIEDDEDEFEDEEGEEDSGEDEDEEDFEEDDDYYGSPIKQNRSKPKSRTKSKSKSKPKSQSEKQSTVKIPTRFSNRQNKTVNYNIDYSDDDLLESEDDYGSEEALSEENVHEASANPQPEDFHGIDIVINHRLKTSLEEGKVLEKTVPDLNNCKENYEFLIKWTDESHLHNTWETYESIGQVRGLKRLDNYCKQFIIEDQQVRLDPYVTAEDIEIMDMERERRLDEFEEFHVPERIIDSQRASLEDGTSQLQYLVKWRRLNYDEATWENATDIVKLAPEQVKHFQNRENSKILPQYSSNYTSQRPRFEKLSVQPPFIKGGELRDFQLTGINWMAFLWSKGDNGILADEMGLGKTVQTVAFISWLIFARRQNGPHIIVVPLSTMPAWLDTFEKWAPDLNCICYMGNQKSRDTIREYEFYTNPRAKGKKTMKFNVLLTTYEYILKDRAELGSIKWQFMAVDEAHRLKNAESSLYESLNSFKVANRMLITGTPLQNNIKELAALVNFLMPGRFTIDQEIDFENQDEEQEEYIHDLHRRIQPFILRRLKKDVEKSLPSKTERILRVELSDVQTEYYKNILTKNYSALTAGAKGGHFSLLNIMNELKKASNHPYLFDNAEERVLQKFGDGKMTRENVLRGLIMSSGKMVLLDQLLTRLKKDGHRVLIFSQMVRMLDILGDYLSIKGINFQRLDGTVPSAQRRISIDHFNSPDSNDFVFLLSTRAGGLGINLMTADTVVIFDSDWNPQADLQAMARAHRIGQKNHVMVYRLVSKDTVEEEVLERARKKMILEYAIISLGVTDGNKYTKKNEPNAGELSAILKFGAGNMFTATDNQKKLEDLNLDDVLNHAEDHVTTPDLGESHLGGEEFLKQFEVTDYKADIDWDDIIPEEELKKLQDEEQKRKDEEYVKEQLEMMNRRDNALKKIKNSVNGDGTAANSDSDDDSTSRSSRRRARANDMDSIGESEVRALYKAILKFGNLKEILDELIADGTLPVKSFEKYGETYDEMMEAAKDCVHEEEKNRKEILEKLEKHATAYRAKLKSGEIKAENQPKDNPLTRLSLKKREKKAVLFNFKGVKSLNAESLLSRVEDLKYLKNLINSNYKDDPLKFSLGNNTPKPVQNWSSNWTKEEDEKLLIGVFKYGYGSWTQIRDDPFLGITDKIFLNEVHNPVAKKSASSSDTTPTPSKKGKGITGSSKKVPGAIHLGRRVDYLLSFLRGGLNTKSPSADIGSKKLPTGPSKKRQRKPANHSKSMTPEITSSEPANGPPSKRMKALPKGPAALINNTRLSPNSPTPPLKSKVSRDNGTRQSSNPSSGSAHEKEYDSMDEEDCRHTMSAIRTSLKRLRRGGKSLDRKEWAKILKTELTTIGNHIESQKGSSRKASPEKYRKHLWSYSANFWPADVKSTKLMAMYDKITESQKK

Sialic acid-binding Ig-like lectin 9 (Homo sapiens), sequence (Q9Y336 whole entry): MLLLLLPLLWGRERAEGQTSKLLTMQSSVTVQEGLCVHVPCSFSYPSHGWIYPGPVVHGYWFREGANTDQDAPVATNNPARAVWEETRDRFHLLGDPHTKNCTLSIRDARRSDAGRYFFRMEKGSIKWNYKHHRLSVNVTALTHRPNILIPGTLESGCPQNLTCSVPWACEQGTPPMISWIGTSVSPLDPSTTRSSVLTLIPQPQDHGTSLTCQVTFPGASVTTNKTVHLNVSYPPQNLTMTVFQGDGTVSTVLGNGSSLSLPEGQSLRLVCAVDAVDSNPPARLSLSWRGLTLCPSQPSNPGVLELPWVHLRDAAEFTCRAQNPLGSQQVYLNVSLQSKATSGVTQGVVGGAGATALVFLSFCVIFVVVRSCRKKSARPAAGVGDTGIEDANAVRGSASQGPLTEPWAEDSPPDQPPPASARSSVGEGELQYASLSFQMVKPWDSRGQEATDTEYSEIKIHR
Protein translocase subunit SecA (Escherichia coli (strain K12)), sequence (P10408 whole entry): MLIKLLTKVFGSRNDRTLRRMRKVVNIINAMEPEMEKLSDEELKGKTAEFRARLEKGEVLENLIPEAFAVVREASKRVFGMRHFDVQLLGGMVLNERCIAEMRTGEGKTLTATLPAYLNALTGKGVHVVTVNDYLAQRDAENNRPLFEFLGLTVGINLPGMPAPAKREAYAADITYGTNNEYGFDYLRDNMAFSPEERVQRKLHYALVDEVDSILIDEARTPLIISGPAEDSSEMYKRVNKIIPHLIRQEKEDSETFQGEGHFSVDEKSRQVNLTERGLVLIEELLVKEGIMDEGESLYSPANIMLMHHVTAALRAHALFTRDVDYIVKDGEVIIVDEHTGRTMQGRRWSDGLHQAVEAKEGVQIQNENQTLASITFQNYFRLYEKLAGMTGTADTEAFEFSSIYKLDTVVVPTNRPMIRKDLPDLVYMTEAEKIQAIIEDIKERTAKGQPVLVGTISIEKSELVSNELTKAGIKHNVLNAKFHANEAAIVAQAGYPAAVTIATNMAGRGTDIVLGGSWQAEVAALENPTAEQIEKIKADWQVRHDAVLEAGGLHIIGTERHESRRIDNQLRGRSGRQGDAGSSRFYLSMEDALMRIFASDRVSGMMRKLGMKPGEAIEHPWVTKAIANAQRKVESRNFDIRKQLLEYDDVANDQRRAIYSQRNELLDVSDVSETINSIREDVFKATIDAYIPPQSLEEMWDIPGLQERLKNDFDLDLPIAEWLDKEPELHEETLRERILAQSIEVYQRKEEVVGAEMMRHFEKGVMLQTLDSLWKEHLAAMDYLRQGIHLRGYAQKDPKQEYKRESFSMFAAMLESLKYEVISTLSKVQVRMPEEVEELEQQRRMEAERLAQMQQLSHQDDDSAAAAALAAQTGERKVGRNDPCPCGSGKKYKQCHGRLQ

| Structure (SMILES) | Percent Effect [1] | Percent Effect [2] | Percent Effect [3] | Percent Effect (Trypanosoma cruzi) | Percent Effect [4] | Percent Effect [5] | Percent Effect (Homo sapiens) | Percent Effect [6] | Percent Effect [7] | Percent Effect [8] |
| --- | --- | --- | --- | --- | --- | --- | --- | --- | --- | --- |
| Cn1cc(CN2CCC3(CCCN3S(C)(=O)=O)CC2)cn1 | -3.77% | -1.3% | -1.55% | -5.36% | -0.81% | 1.15% | 1.96% | -2.63% | -25.6% | -1.37% |
| CC1CN(CC2CCCCC2)CCN1c1ccc2nncn2n1 (stereo not given) | 3.17% | 15.4% | -7.37% | -4.6% | -0.82% | 16.1% | 58.1% | 5.26% | 8.43% | 95.7% |
| CCNC(=O)CCN1CCC(c2cc(N3CCOCC3)nc(C)n2)CC1 | -3.37% | 5.41% | 12.8% | 5.92% | 16.4% | 6.51% | 17.2% | 2.66% | 9.76% | 98.8% |
| COCC(=O)N1CCC(c2nccnc2Oc2cccnc2C)CC1 | 0.43% | 14.7% | -6.2% | -3.35% | 4.87% | 15.6% | -0.132% | 0% | 7.5% | -22.1% |
| Cc1nc(CN2CCN(Cc3ccoc3)Cc3cccnc32)cs1 | -1.42% | -1.3% | -2.07% | -2.82% | -4.45% | 12.3% | 10.4% | 1.58% | -5.13% | 1.4% |
| CCC(NC(N)=O)c1ccccc1OCC(=O)N1CCCC1 (stereo not given) | -1.4% | 10.3% | -13.8% | -4.41% | -4.92% | 9.81% | 16.9% | 5.26% | 18.1% | -6% |
| CN(C)c1cc(C(=O)N2CCN(S(C)(=O)=O)CC2)ccn1 | -7.92% | 10.3% | -9.31% | -5.35% | -2.46% | 6.23% | 25.7% | 4.31% | 8.43% | -0.991% |
| CCn1ncc(Br)c1CN(C)S(=O)(=O)c1ccc(C)cc1 | 0.567% | 6.67% | -0.565% | 3.35% | 6.2% | 15.3% | 14% | 4.23% | 10% | -22% |
| CC(=O)N1CCCn2nc(CNS(=O)(=O)c3cc(C)cs3)cc2C1 | -6.27% | 2.7% | -0.0396% | -2.42% | 4.54% | 4.11% | 0.293% | 4.79% | 7.32% | 3.74% |
| CC[C@@H]1N(Cc2ccsc2)CCC[C@]12CCC(=O)N2C | -5.65% | 3.9% | -0.653% | -1.69% | 1.37% | 2.66% | 32.3% | -0.966% | -12.5% | 0.966% |
| Cc1cc(NCc2cc3n(n2)CCCN(C(=O)N(C)C)C3)ncn1 | -14.3% | 2.7% | 3.53% | -1.84% | 1.05% | 3.42% | 4.33% | 1.6% | 4.88% | 0.382% |
| COCCN1C(=O)CCC12CCN(C(=O)CC1CC1)CC2 | -0.652% | -1.3% | 0.0799% | -0.938% | 2.28% | 5.75% | 11.8% | -0.966% | -15% | 0.945% |
| COCCN1CC[C@]2(CN(C(=O)c3cccs3)C[C@H]2C)C1=O | 0.25% | 1.3% | 1.96% | -0.938% | -0.457% | 9.7% | 0.303% | 0.966% | 0% | 0.0651% |
| CC(C)c1nnc2n1CCN(C(=O)c1cccc(C(F)(F)F)c1)C2 | -5.89% | 18.7% | 10% | 2.81% | 1.33% | 6.19% | 7.24% | 6.84% | 15.4% | -7.15% |
| NC(=O)c1cc(C2CCCN(CCCOc3ccccc3)C2)n[nH]1 (stereo not given) | 1.07% | -15.4% | 18.7% | -0.282% | 6.15% | 1.79% | 0.734% | 1.44% | -1.21% | -4.36% |
| Cc1nc(C2CCCN(C(=O)CO)C2)cc(N2CCOCC2)n1 (stereo not given) | -7.77% | 0% | 22.8% | 9.02% | -2.45% | 13.7% | 6.91% | 3.72% | 14.6% | -5.28% |
| Cn1c(Cn2cccn2)nnc1C1CCCN(c2ccncc2F)C1 (stereo not given) | -3.83% | 10.8% | 2.04% | -2.62% | 0.35% | 12% | 27.1% | 2.66% | 12.2% | 0.18% |
| Cc1n[nH]c(=O)c2c(NC(=O)CN3CCCC(C(F)(F)F)C3)oc(C)c12 (stereo not given) | 2.19% | 23.1% | -19.8% | 1.41% | 0% | 17.7% | -1.71% | 3.35% | 22.9% | -4.61% |
| OC(CNCCn1cccn1)c1ccc2c(c1)OCCO2 (stereo not given) | -5.4% | 13.3% | 10.3% | 1% | 0% | 4.83% | -2.77% | 4.74% | 10.3% | -13.4% |
| O=C(NCc1cc[nH]n1)NCC(O)COc1cccc(F)c1 (stereo not given) | -1.6% | 10.7% | -6.96% | -7.03% | -7.98% | 8.74% | 12.9% | -2.63% | 0% | -6.87% |
| Cc1nc(CN2CCC3(CC2)NC(=O)CC3c2ccccc2)cs1 (stereo not given) | -3.5% | -1.3% | -0.193% | 0.375% | -0.913% | 9.19% | 4.58% | 8.7% | 12.5% | -9.48% |
| Cc1ccc(C(=O)N2C[C@@H](OCC3CCOCC3)[C@H]3OCCC[C@H]32)o1 | -3.48% | 14.3% | 0.662% | 4.58% | 10.9% | 9.44% | 6.42% | 4.74% | 15.4% | 18.8% |
| O=C(c1ccno1)N1CCC2(CC1)C(=O)N(CC1CC1)c1ccccc12 | -0.905% | -29.9% | -1.46% | -0.75% | 3.2% | 3% | 5.14% | 1.93% | 0% | -3.48% |
